# Assay outcomes: PubChem, Broad Institute
# The full list was thinned out, with hits kept by preference.
# miR122 inh = activators of miR-122 sensor in Huh7 cells | Huh7 psiCHECK-miR122 Renilla luciferase sensor, 48 h | activation, % at 12.5 µM | 0.14% of 340,000 active | AID 623901;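 active = mean activation of 30% or more, with every replicate also reaching 30%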;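 also: 0% = median of neutral control wells and 100% = median of positive control wells; higher luciferase signal means stronger suppression of miR-122 activity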
# Numbers without * were called inactive.
SMILES,miR122 inh
COc1cccc(-c2cnc3c(c2)C(=O)N([C@H](C)CO)C[C@H](C)[C@H](CN(C)C(=O)CC2CC2)O3)c1,-16.3
CCOc1ccc(S(=O)(=O)Nc2cc(C)ccn2)c2ccccc12,-236.7
COc1ccc(NS(=O)(=O)c2cc(NC(=O)c3ccc(Cl)cc3)ccc2N2CCOCC2)cc1,-101.7
C/C=C/c1ccc2c(c1)O[C@@H](CN(C)C(=O)c1cccnc1)[C@@H](C)CN([C@@H](C)CO)S2(=O)=O,-2.6
Cc1c(Cl)sn(-c2ccc(Cl)cc2)c1=O,69.6*
COc1cccc(S(=O)(=O)N(C)C[C@H]2Oc3ncc(C#CCC(C)C)cc3C(=O)N([C@H](C)CO)C[C@H]2C)c1,0.4
COC(=O)C[C@H]1CC[C@H]2[C@H](COc3ccc(NC(=O)NC(C)C)cc3C(=O)N2C)O1,50.0*
C[C@H](CO)N1C[C@H](C)[C@@H](CN(C)C(=O)Nc2ccc(F)cc2)Oc2c(NS(=O)(=O)c3ccccc3)cccc2C1=O,-128.4
CO[C@H]1CN(C)C(=O)c2cc(NC(=O)NC(C)C)ccc2OC[C@@H](C)N(C(=O)NC(C)C)C[C@@H]1C,-0.5
COc1ccccc1-c1ccc2c(c1)O[C@@H](CN(C)S(=O)(=O)c1ccccc1)[C@H](C)CN([C@H](C)CO)S2(=O)=O,-8.7
C[C@H](O)C#Cc1ccc2c(c1)O[C@H](CN(C)Cc1cncnc1)[C@H](C)CN([C@H](C)CO)S2(=O)=O,-1.1
CC(C)C#Cc1ccc2c(c1)O[C@H](CN(C)C(=O)CC1CC1)[C@@H](C)CN([C@@H](C)CO)S2(=O)=O,-6.9
Cc1cc(C(=O)Nc2ccc3c(c2)C(=O)N(C)[C@H]2CC[C@H](CC(=O)N[C@@H](C)c4ccccc4)O[C@H]2CO3)no1,50.0*
CO[C@H]1CN(C)C(=O)c2ccc(NC(=O)c3ccccc3)cc2OC[C@H](C)N(C)C[C@H]1C,-1.6
C[C@H](CO)N1C[C@H](C)[C@@H](CN(C)C(=O)c2ccccn2)Oc2ncc(C#Cc3ccccc3)cc2C1=O,1.9
COc1cccc(C#Cc2ccc3c(c2)O[C@H](CN(C)C(=O)CN2CCOCC2)[C@@H](C)CN([C@@H](C)CO)S3(=O)=O)c1,-17.7
CO[C@@H]1CN(C)C(=O)c2ccc(NC(=O)Nc3ccc(F)cc3)cc2OC[C@H](C)NC[C@H]1C,-2.6
C[C@H](CO)N1C[C@H](C)[C@H](CN(C)S(C)(=O)=O)Oc2ncc(Br)cc2C1=O,-0.9
C[C@@H]1CN([C@H](C)CO)S(=O)(=O)c2ccc(-c3cncnc3)cc2O[C@@H]1CN(C)C(=O)Cc1ccncc1,5.1
C[C@H]1CN([C@@H](C)CO)C(=O)c2cc(C#CC3(O)CCCC3)cnc2O[C@H]1CN(C)S(=O)(=O)c1ccccc1,-3.6
C[C@H](CO)N1C[C@H](C)[C@@H](CN(C)Cc2cncnc2)Oc2ncc(-c3cccc(F)c3)cc2C1=O,4.0
C[C@H](CO)N1C[C@H](C)[C@H](CN(C)C(=O)C2CCCCC2)Oc2ncc(-c3cccc(C#N)c3)cc2C1=O,-1.6
C[C@H](CO)N1C[C@H](C)[C@@H](CN(C)C(=O)Nc2cccc(F)c2)Oc2cc(/C=C/c3ccccc3)ccc2S1(=O)=O,-16.4
Cc1ccc(-c2cnc3c(c2)C(=O)N([C@@H](C)CO)C[C@@H](C)[C@@H](CN(C)C(=O)Cc2ccncc2)O3)cc1,10.2
CCCN(C)C[C@@H]1Oc2cc(C#CC(C)C)ccc2S(=O)(=O)N([C@@H](C)CO)C[C@@H]1C,5.4
SMILES,miR122 inh
Cc1ccc(NC(=O)CN(C)C(=O)Cn2ncc(Cl)c(Cl)c2=O)cc1,70.6*
CCCNC(=O)Nc1ccc2c(c1)OC[C@H](C)NC[C@H](C)[C@H](OC)CN(C)C2=O,-4.5
COc1cccc(-c2ccc3c(c2)O[C@@H](CN(C)CC2CC2)[C@@H](C)CN([C@H](C)CO)S3(=O)=O)c1,5.2
CO[C@@H]1CN(C)C(=O)c2cc(NC(=O)Cc3ccccc3)ccc2OC[C@@H](C)N(CCc2ccccc2)C[C@H]1C,-4.3
Cc1ccc(S(=O)(=O)Nc2ccc(C(=O)NCc3ccccn3)cc2)cc1,-199.4
COc1ccc(NS(=O)(=O)c2ccc(OC)c3ccccc23)cn1,-356.4
C[C@H](CO)N1C[C@H](C)[C@H](CN(C)Cc2ccccn2)Oc2cc(-c3ccncc3)ccc2S1(=O)=O,5.9
C[C@@H]1CN([C@H](C)CO)S(=O)(=O)c2ccc(C3=CCCC3)cc2O[C@@H]1CN(C)C(=O)C1CCOCC1,33.8*
C[C@@H]1CN([C@H](C)CO)C(=O)Cc2cc(NC(=O)Nc3ccccc3)ccc2O[C@@H]1CN(C)C(=O)Nc1cccc2ccccc12,-96.8
C[C@@H]1CN([C@@H](C)CO)C(=O)c2cc(C#Cc3ccccn3)cnc2O[C@H]1CN(C)Cc1cncnc1,5.6
Cc1ccc(S(=O)(=O)N(C)C[C@@H]2Oc3cc(C#CC4CCCC4)ccc3S(=O)(=O)N([C@H](C)CO)C[C@H]2C)cc1,-3.1
CCN(CC)c1ccc(/C=N/NC(=O)c2ccoc2C)c(O)c1,49.7*
COc1ccccc1C(=O)Nc1ccc2c(c1)C(=O)N(C)[C@H]1CC[C@H](CC(=O)NCc3ccc(Cl)c(Cl)c3)O[C@H]1CO2,-307.8
